{"source": "PubChem BioAssay AID1347076", "about": "(National Center for Advancing Translational Sciences (NCATS), 2019)", "note": "Hit rate of the full screen: of about 400,000 compounds, about 13,000 (3.2%) were called active. Inconclusive results (about 18%) are left out. Calls come from the whole dose curve; as a rule, active = well fitted cell-killing curve with a large enough effect; inconclusive = small, poorly fitted or top-dose-only effect, or effect the other way; inactive = flat fitted curve, though single readings scatter. The list comes from a sample in which actives are over-represented; it also holds similar structures and randomly drawn compounds. Entries that show only a call come without a potency. Potency is the fitted concentration of half-maximal effect."}
{"experiment": "qHTS assay for MDR1-selective chemotherapeutics: Primary screen using the drug-selected MDR subline cells KB-V1; note: nearly all actives have a fitted effect of over 60% in size", "settings": "KB-V1 MDR cells viability, CellTiter-Glo, 72 h; series mostly up to 46.1 µM", "source_text": "A prime difficulty in effectively treating cancer is the development of cellular resistance to multiple structurally unrelated anticancer drugs, a phenomenon known as multidrug resistance (MDR). […] Numerous strategies to overcome P-gp-mediated MDR have been explored, including the design of drugs that evade recognition and efflux, and development of inhibitors to block efflux and restore drug accumulation. […] An alternative approach is to exploit resistance by identifying drugs that target MDR cells over the non-resistant parental cells from which they were selected. […] The development of MDR1-selective agents represents a new strategy for resolving multidrug resistance, as it remains a long-standing clinical challenge for cancer chemotherapy.\nOur goal is to identify compounds that selectively kill P-gp-expressing MDR cells. We will identify MDR1-selective compounds by comparing toxicity of compounds in the screening library against parental, drug-naive (KB-3-1) adenocarcinoma cells as well as their drug-selected MDR sub-line (KB-V1). The differential toxicity of compounds against these two cell lines will be used to identify MDR1-selective compounds, whose cytotoxicity is potentiated, rather than diminished, by P-gp expression. This assay will be utilized to conduct a quantitative high-throughput screen (qHTS) in collaboration with the NIH Chemical Genomics Center to identify selective agents, and probe hits arising from the screen will be validated using secondary assays and characterized through a well-established follow-up research program. This screen was run against the entire NCGC library collection of about 400,000 compounds.\nNIH Molecular Libraries Probe Production Network [MLPCN]\nNIH Chemical Genomics Center [NCGC]\nPI: Michael Gottesman, National Cancer Institute, NIH\nBriefly, 5 microL of media containing either KB-V1 cells (columns 1-2, 4-48) are dispensed into Greiner white, treated solid-bottom 1536-well assay plates (media-only control is added to column 3). Compounds are then transferred via Kalypsys pin tool equipped with 1536-pin array (10 nL slotted pins, V&P Scientific, San Diego, CA). Following addition of compound, the plates are incubated at 37 degrees C for 72 hours. CellTiter-Glo (2.5 µL/well) is then added, and the plates are read in a ViewLux reader (Perkin-Elmer, clear luminescence filter, 1 second exposure, 1x binning) following a 10 minute incubation. All cells are dispensed in DMEM phenol-red free media containing 10% FBS.\nLibrary plates were screened starting from the lowest and proceeding to the highest concentration. Vehicle-only plates, with DMSO being pin-transferred to columns 5-48, will be inserted uniformly at the beginning and the end of each library in order to monitor and record any shifts in the background, which can be affected by reagent dispensers or loss in enzyme activity over time. Screening data will be corrected, normalized, and concentration-effect relationships will be derived by using publicly-available NCGC, NCATS curve fitting algorithms (http://ncgc.nih.gov/pub/openhts)."}
{"smiles": "COC(=O)C1=C(c2ccc(OCc3ccccc3)cc2)C[C@@H]2CC[C@H]1N2C(=O)NCc1cccc(F)c1", "Potency": "7.31 µM (active)"}
{"smiles": "CCOC(=O)c1c(-c2ccccc2)oc2ccc(OC(=O)N(C)C)cc12", "Potency": "16.4 µM (active)"}
{"smiles": "O=C(Nc1ccc(Cl)cc1C(=O)c1ccccc1)c1cc(Cl)cc(Cl)c1", "Potency": "inactive"}
{"smiles": "Nc1ccc(Cc2ccc(N)c(Cl)c2)cc1Cl", "Potency": "inactive"}
{"smiles": "CCCCCn1c(=O)c(C(=O)NCc2ccccc2)c(O)c2ccccc21", "Potency": "inactive"}
{"smiles": "COC(=O)C1=C(c2ccc(OCc3ccccc3)cc2)C[C@@H]2CC[C@H]1N2C(=O)NCc1ccc(Cl)cc1", "Potency": "14.6 µM (active)"}
{"smiles": "O=[N+]([O-])c1cnc2ccc3ccccc3c2c1", "Potency": "inactive"}
{"smiles": "COC(=O)C1=C(c2ccc(F)cc2OCc2ccccc2)C[C@@H]2CC[C@H]1N2C(=O)NCc1ccc(OC)c(OC)c1", "Potency": "inactive"}
{"smiles": "COC(=O)C1=C(c2ccc(F)cc2OCc2ccccc2)C[C@@H]2CC[C@H]1N2C(=O)NCc1ccc2[nH]ccc2c1", "Potency": "inactive"}
{"smiles": "CC1CCCN1CCC(C(N)=O)(c1ccccc1)c1ccccc1", "note": "(stereo not drawn)", "Potency": "inactive"}
{"smiles": "O=C(COC(=O)c1ccccc1)Nc1ccc(Cl)cc1C(=O)c1ccccc1", "Potency": "inactive"}
{"smiles": "COC(=O)N1C(c2ccccc2)C1c1ccccc1", "note": "(stereo not drawn)", "Potency": "inactive"}
{"smiles": "O=C(NC1CCCCC1)N1Cc2cc(N3CCCCC3)ccc2-n2nncc2C1", "Potency": "inactive"}
{"smiles": "COC(=O)C(O)(c1ccc(NC(=O)c2ccco2)c(OC)c1)C(F)(F)F", "note": "(stereo not drawn)", "Potency": "inactive"}
{"smiles": "CCC(C)(O)C(=O)OC1C(=O)OC2CC3C(C)=CC(=O)C(O)C3(C)C3C4(O)OCC23C1C(C)C4O", "note": "(stereo not drawn)", "Potency": "11.6 µM (active)"}
{"smiles": "Cc1ccc(C(C)C)c(OCC(=O)N2CCN(CC(=O)N3CCOCC3)CC2)c1", "Potency": "inactive"}
{"smiles": "CCC(=NCc1ccco1)c1c(O)n(Cc2ccccc2)c(=O)[nH]c1=O", "Potency": "3.66 µM (active)"}
{"smiles": "CCCCn1c(=O)c(C(=O)Nc2ccccc2Cl)c(O)c2ccccc21", "Potency": "inactive"}
{"smiles": "COC(=O)[C@@H]1C(OC(=O)c2ccccc2)CC2CCC1N2C", "note": "(stereo partly drawn)", "Potency": "inactive"}
{"smiles": "Cc1c(Oc2cc(NN3CCCCC3)c([N+](=O)[O-])cc2[N+](=O)[O-])cccc1[N+](=O)[O-]", "Potency": "inactive"}
{"smiles": "Oc1ccc2c3c1OC1[C@H](O)CC[C@@]4(O)[C@@H](C2)N(CC2CC2)CC[C@]314", "note": "(stereo partly drawn)", "Potency": "inactive"}
{"smiles": "C/C(=N/O)c1ccc2ccc3ccccc3c2c1", "Potency": "3.26 µM (active)"}
{"smiles": "C/C(CCc1c[nH]c2ccccc12)=N\\O", "Potency": "inactive"}
{"smiles": "C[C@]12CCC3C(CC[C@H]4[C@H](O)[C@H](O)CC[C@]34C)C1CC[C@@H]2O", "note": "(stereo partly drawn)", "Potency": "inactive"}
{"smiles": "CC(c1ccccc1)(c1ccccc1)c1ccncc1", "Potency": "inactive"}
{"smiles": "COc1cc(-n2c(=S)[nH]c3ccc(C)cc3c2=O)c(Cl)cc1Cl", "Potency": "9.2 µM (active)"}
{"smiles": "COC(=O)C1=C(c2ccc(F)cc2OCc2ccccc2)C[C@@H]2CC[C@H]1N2C(=O)NCc1ccc(Cl)cc1", "Potency": "inactive"}
{"smiles": "CC1CNCCN1c1ccc(Cl)cc1", "note": "(stereo not drawn)", "Potency": "inactive"}
{"smiles": "C[C@]12CCCCC1=CC(=O)C1C2CC[C@@]2(C)C1C[C@@H](F)[C@@H]2O", "note": "(stereo partly drawn)", "Potency": "inactive"}
{"smiles": "Cc1ncoc1C(=O)NCC1=C(c2cccc3ccccc23)C[C@@H]2CC[C@H]1N2Cc1ccco1", "Potency": "inactive"}
{"smiles": "COC(=O)C1=C(c2ccccc2OCc2ccccc2)C[C@@H]2CC[C@H]1N2C(=O)NCc1ccc(OC)cc1", "Potency": "inactive"}
{"smiles": "COc1ccc(C2C=C(C)Oc3c2c(=O)oc2ccccc32)cc1OC", "note": "(stereo not drawn)", "Potency": "inactive"}
{"smiles": "CCOC(=O)CNC(=O)N1Cc2cc(N3CCCCC3)ccc2-n2nncc2C1", "Potency": "inactive"}
{"smiles": "COc1ccc(-n2nnnc2C(c2cccc3ccccc23)N2CCC(n3c(=O)[nH]c4ccccc43)CC2)cc1", "note": "(stereo not drawn)", "Potency": "inactive"}
{"smiles": "CC1(C)Cc2c(C#N)c(N3CCNCC3)nc(-c3ccco3)c2CS1", "Potency": "inactive"}
{"smiles": "Oc1cc2c(cc1CN1CCN(c3ccccc3)CC1)OCO2", "Potency": "inactive"}
{"smiles": "COc1cc(C(c2c(O)c3ccccc3oc2=O)c2c(C)n(C)n(-c3ccccc3)c2=O)ccc1O", "note": "(stereo not drawn)", "Potency": "inactive"}
{"smiles": "C[C@H]1CN([C@@H](C)CO)C(=O)CCCn2nncc2CO[C@H]1CN(C)C(=O)Oc1cccc2ccccc12", "Potency": "inactive"}
{"smiles": "C=C(C)C1(CCCC)C(=O)NC(=S)NC1=O", "Potency": "inactive"}
{"smiles": "O=C(O)c1cc[c]([Sb](=[O])([OH])[OH])cc1[N+](=O)[O-]", "Potency": "inactive"}
{"smiles": "ClC(Cl)(Cl)c1ccccc1", "Potency": "inactive"}
{"smiles": "O=C(CN1CCCCC1)Nc1ccc(Br)cc1C(=O)c1ccccc1Cl", "Potency": "inactive"}
{"smiles": "C[N+]1(C)CCOC(O)(c2ccc(-c3ccc(C4(O)C[N+](C)(C)CCO4)cc3)cc2)C1", "note": "(stereo not drawn)", "Potency": "inactive"}
{"smiles": "C[C@]12CCC3C(CC[C@H]4C[C@@H](O)CC[C@]34C)C1CC[C@@H]2O", "note": "(stereo partly drawn)", "Potency": "inactive"}
{"smiles": "CC(Cc1ccccc1)NCCC(c1ccccc1)c1ccccc1", "note": "(stereo not drawn)", "Potency": "14.6 µM (active)"}
{"smiles": "Cc1ccc(S(=O)(=O)N(C)c2ccc(C(=O)NCC3(N(C)C)CCCCC3)cc2)cc1", "Potency": "inactive"}
{"smiles": "Fc1ccc(C2N3CCCN23)cc1", "note": "(stereo not drawn)", "Potency": "inactive"}
{"smiles": "CCCCCn1c(=O)c(C(=O)Nc2c(C)n(C)n(-c3ccccc3)c2=O)c(O)c2ccccc21", "Potency": "2.06 µM (active)"}
{"smiles": "CC(Cc1ccccc1)NC=O", "note": "(stereo not drawn)", "Potency": "inactive"}
{"smiles": "CC(=O)NC(=O)NC(C)Cc1ccccc1", "note": "(stereo not drawn)", "Potency": "inactive"}
{"smiles": "O=C(O)/C=C/c1ccc2c(c1)OCO2", "Potency": "inactive"}
{"smiles": "COC(=O)C1=C(c2ccccc2)C[C@@H]2CC[C@H]1N2C(=O)NCc1ccco1", "Potency": "inactive"}
{"smiles": "CC=C(C)C(=O)OC1CCN2CC=C(COC(=O)C(O)(C(C)OC)C(C)(C)O)C12", "note": "(stereo not drawn)", "Potency": "inactive"}
{"smiles": "CC(C)CN1Cc2cc(N3CCCCC3)ccc2-n2nncc2C1", "Potency": "inactive"}
{"smiles": "O=C1NC(=O)C(CCc2ccccn2)(Cc2cccc(Cl)c2Cl)C(=O)N1c1ccc(Br)cc1", "note": "(stereo not drawn)", "Potency": "7.31 µM (active)"}
{"smiles": "CCCCCCN=C(CC)c1c(O)n(CCCC)c(=O)[nH]c1=O", "Potency": "5.17 µM (active)"}
{"smiles": "O=C1NC(=O)C(Cc2ccccc2)C(=O)N1", "Potency": "inactive"}
{"smiles": "O=c1[nH]c2ccccc2n1C1CCN(C(c2ccccc2)c2nnnn2Cc2ccccc2)CC1", "note": "(stereo not drawn)", "Potency": "18.4 µM (active)"}
{"smiles": "Cn1c(O)c(C(=Nc2ccc(F)cc2)c2ccccc2)c(=O)n(C)c1=O", "Potency": "inactive"}
{"smiles": "Cc1cc(C)c2c(c1)NP(=S)(c1ccccc1)N2", "note": "(stereo not drawn)", "Potency": "inactive"}
{"smiles": "COC(=O)C1=C(c2cc3ccccc3s2)C[C@@H]2CC[C@H]1N2C(=O)NCCO", "Potency": "inactive"}
{"smiles": "CCC1(CC(C)c2ccccc2)C(=O)NC(=O)NC1=O", "note": "(stereo not drawn)", "Potency": "inactive"}
{"smiles": "CCOC(=O)C1(c2ccccc2)CCN(CC(O)c2ccc(NC(C)=O)cc2)CC1", "note": "(stereo not drawn)", "Potency": "inactive"}
